Measured values as given in PubChem BioAssay AID1751 (National Center for Advancing Translational Sciences (NCATS), 2009).
Where “and” joins values, the source holds several entries; their conditions need not be identical. Equal values may be shown once. Records with an inconclusive call do not appear. A number with no mark means an inactive call. Calls of active or inactive are those of the source. The call rests on the fitted dose curve; in most records, active means well fitted activation curve with a large enough effect; inconclusive means small, poorly fitted or top-dose-only effect; inactive means no such curve, though single readings can be large or run the other way.

Target: Pyruvate kinase PKM (Homo sapiens) (UniProt P14618)
Experiment: Confirmation Concentration-Response Assay for Activators of Human Muscle isoform 2 Pyruvate Kinase
Details: purified hPK-M2, Kinase-Glo ATP luminescence, 1 h; series mostly up to 57.5 µM; activation (negative = inhibition): at the top concentration
Excerpt: NIH Chemical Genomics Center [NCGC] Matthew G. Vander Heiden, M.D., Ph.D. [Harvard Medical School, 77 Avenue Louis Pasteur, Boston, MA 02115] MLPCN Grant: 1 R03 MH085679-01 NCGC Assay Overview: Human pyruvate kinase muscle 2 (hPK-M2) enzyme was supplied as a highly purified (>95% pure) preparation from Harvard Medical School and assayed for its ability to generate ATP from ADP using phosphoenolpyruvate (PEP) as a substrate. ATP generation was detected in a coupled reaction by luciferase-mediated luminescence, an ATP-dependent process. Pyruvate kinase substrates, PEP and ADP, were present in the assay at Km and approximately 10-fold below Km respectively. The enzyme was assayed at an intermediate level of activity to screen for both inhibitors and activators.
NCGC Assay Protocol Summary: Three uL of substrate mix (at r.t.) in assay buffer (50 mM Imidazole pH7.2, 50 mM KCl, 7 mM MgCl2, 0.01% Tween 20, 0.05% BSA) was dispensed into white solid bottom 1,536 well microtiter plates so that the final concentrations of substrates in the assay were 0.1 mM ADP and 0.5 mM PEP. 23 nL of compound were delivered by a pin tool and 1 uL of enzyme mix (final concentration of 0.1 nM) in assay buffer (4 degree Celsius) was added. Plates were incubated at room temperature for 1 hour. Two uL of detection mix (Kinase-Glo, Promega; at 4 degree Celsius protected from light) was added and luminescence read by a ViewLux (Perkin Elmer) at 1 second exposure/plate. Data were normalized to the uninhibited (column 3) and AC100 inhibition (no enzyme in column 2). To monitor activation, the first column contained a titration of the activator, NCGC00031955-03 (16-point 1:2 dilutions in duplicate starting at 57 uM) and the first 16 rows of column 4 contained 57 uM of NCGC00031955-03.

Pyruvate kinase PKM (Homo sapiens), sequence (P14618 whole entry, looked up, canonical isoform): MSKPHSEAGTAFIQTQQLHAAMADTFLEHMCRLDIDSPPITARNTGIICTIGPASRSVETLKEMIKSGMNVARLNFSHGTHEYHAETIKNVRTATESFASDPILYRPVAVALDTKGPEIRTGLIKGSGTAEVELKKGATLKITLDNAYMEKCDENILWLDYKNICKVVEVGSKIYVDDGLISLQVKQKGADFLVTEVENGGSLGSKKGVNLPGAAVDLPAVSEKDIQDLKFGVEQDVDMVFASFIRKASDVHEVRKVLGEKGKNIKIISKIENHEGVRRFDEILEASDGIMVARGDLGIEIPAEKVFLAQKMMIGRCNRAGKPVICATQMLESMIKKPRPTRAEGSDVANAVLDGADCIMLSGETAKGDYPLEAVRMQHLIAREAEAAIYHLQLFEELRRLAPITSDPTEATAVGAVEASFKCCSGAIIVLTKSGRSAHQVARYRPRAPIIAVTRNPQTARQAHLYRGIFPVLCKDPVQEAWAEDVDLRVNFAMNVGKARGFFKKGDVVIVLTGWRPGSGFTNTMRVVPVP

Q: `Cc1cc2c(s1)c1cnn(Cc3ccccc3)c(=O)c1n2C` was tested. Which Potency did it give?
A: 45 nM (active)

Q: For `Oc1ccc(-c2nnc(-c3ccc(O)cc3)nn2)cc1`, which “activation (negative = inhibition)” value is on record?
A: -76.3%

Q: For `O=C1C(=C2SCCCS2)CC/C1=C\c1ccc(F)cc1`, which “activation (negative = inhibition)” value is on record?
A: -86.9%

Q: For `O=S(=O)(c1ccc2c(c1)OCCCO2)N1CCN(S(=O)(=O)c2c(F)cccc2F)CC1`, which Potency is on record?
A: 80 nM (active)

Q: With `COc1cccc(S(=O)(=O)N2CCN(S(=O)(=O)c3ccc4c(c3)OCCO4)CC2)c1` as the molecule, how does the Potency read?
A: 63.5 nM (active)

Q: With `O=C1CN(S(=O)(=O)c2ccc3c(c2)OCCO3)CCN1S(=O)(=O)c1c(F)cccc1F` as the molecule, how does the Potency read?
A: 2250 nM (active)

Q: Which Potency does the source give for `O=S(=O)(c1c(F)cccc1F)C1CCN(S(=O)(=O)c2ccc3c(c2)OCCO3)CC1` here?
A: 201 nM (active)

Q: With `O=C(CN1C(=O)N/C(=C\c2cccn2-c2cccc(C(=O)O)c2)C1=O)Nc1ccccc1F` as the molecule, how does the “activation (negative = inhibition)” value read?
A: 22%

Q: With `COc1cc2c(s1)c1cnn(Cc3ccccc3F)c(=O)c1n2C` as the molecule, how does the Potency read?
A: 40.1 nM (active)

Q: With `Cc1cc2c(s1)c1cnn(Cc3ccc(S(C)(=O)=O)cc3)c(=O)c1n2C` as the molecule, how does the Potency read?
A: 4500 nM (active)

Q: With `O=C1NC(=S)S/C1=C1\Sc2ccccc2N1CCCS(=O)(=O)O` as the molecule, how does the “activation (negative = inhibition)” value read?
A: -46.2%

Q: Which Potency does the source give for `O=S(=O)(c1ccc2c(c1)OCCO2)C1CCN(S(=O)(=O)c2c(F)cccc2F)CC1` here?
A: 713 nM (active)

Q: For `O=S(=O)(NC1CCN(S(=O)(=O)c2ccc3c(c2)OCCO3)C1)c1c(F)cccc1F` (stereo not given), which Potency is on record?
A: 17900 nM (active)

Q: Which Potency does the source give for `Cc1cc2c(s1)c1cnn(Cc3ccc(F)cc3)c(=O)c1n2C` here?
A: 25.3 nM (active)

Q: With `Cc1ccc(NS(=O)(=O)c2ccc3c(c2)CCC(=O)N3)cc1C` as the molecule, how does the Potency read?
A: 163 nM (active)

Q: With `O=S(=O)(NCC1CN(S(=O)(=O)c2c(F)cccc2F)C1)c1ccc2c(c1)OCCO2` as the molecule, how does the Potency read?
A: 2530 nM (active)

Q: With `O=S(=O)(c1cccc(F)c1)N1CCN(S(=O)(=O)c2ccc3c(c2)OCCO3)CC1` as the molecule, how does the Potency read?
A: 284 nM (active)

Q: With `C[C@H]1CN(S(=O)(=O)c2c(F)cccc2F)CCN1S(=O)(=O)c1ccc2c(c1)OCCO2` as the molecule, how does the Potency read?
A: 3570 nM (active)

Q: Which Potency does the source give for `Cc1cc2c(s1)c1cnn(Cc3ccc(C)c(F)c3F)c(=O)c1n2C` here?
A: 56.6 nM (active)

Q: Which Potency does the source give for `Cn1ccc2cc(S(=O)(=O)N3CCN(S(=O)(=O)c4c(F)cccc4F)CC3)ccc21` here?
A: 318 nM (active)

Q: Which Potency does the source give for `O=C1CN(S(=O)(=O)c2c(F)cccc2F)CCN1S(=O)(=O)c1ccc2c(c1)OCCO2` here?
A: 89.7 nM (active)

Q: With `COC(=O)c1cc2c(s1)c1cnn(Cc3ccccc3F)c(=O)c1n2C` as the molecule, how does the Potency read?
A: 39.1 nM (active)

Q: With `O=S(=O)(c1ccc2c(c1)OCCO2)N1CCN(S(=O)(=O)c2cccc[n+]2[O-])CC1` as the molecule, how does the Potency read?
A: 8970 nM (active)

Q: Which Potency does the source give for `O=S(=O)(NC1CCN(S(=O)(=O)c2c(F)cccc2F)CC1)c1ccc2c(c1)OCCO2` here?
A: 3570 nM (active)

Q: For `S=C1NC(c2ccccc2)N2C(=S)NC(c3ccccc3)N12` (stereo not given), which “activation (negative = inhibition)” value is on record?
A: -35.3%

Q: For `Cn1c2cc([N+](=O)[O-])sc2c2cnn(Cc3ccccc3F)c(=O)c21`, which Potency is on record?
A: 12.7 nM (active)

Q: `Cc1cc2c(s1)c1cnn(Cc3ccc(C(F)(F)F)cc3F)c(=O)c1n2C` was tested. Which Potency did it give?
A: 16000 nM (active)

Q: For `Cn1c2cc(B(O)O)sc2c2cnn(Cc3ccccc3F)c(=O)c21`, which Potency is on record?
A: 6350 nM (active)

Q: `O=S(=O)(c1ccc2c(c1)OCCO2)N1CCN(S(=O)(=O)c2c(F)ccc(O)c2F)CC1` was tested. Which Potency did it give?
A: 31.8 nM (active)

Q: `O=S(=O)(NCC1CN(S(=O)(=O)c2ccc3c(c2)OCCO3)C1)c1c(F)cccc1F` was tested. Which Potency did it give?
A: 4010 nM (active)

Q: How did the Potency turn out when `O=S(=O)(NCCCCCCNS(=O)(=O)c1c(F)cccc1F)c1ccc2c(c1)OCCO2` was run?
A: 4010 nM (active)

Q: Which Potency does the source give for `O=S(=O)(NCCNS(=O)(=O)c1c(F)cccc1F)c1ccc2c(c1)OCCO2` here?
A: 20100 nM (active)

Q: How did the Potency turn out when `Cn1c2cc(C#N)sc2c2cnn(Cc3ccccc3F)c(=O)c21` was run?
A: 11.3 µM (active) and 22.5 nM (active)

Q: Which Potency does the source give for `O=S(=O)(NC1CCC(NS(=O)(=O)c2c(F)cccc2F)CC1)c1ccc2c(c1)OCCO2` (stereo not given) here?
A: 1.27 µM (active) and 22.5 µM (active)

Q: With `COc1ccc2nc3sc(C(=O)NCc4cccs4)c(N)c3cc2c1` as the molecule, how does the “activation (negative = inhibition)” value read?
A: -22.2%

Q: How did the Potency turn out when `O=S(=O)(c1ccc2c(c1)OCCO2)N1CCN(S(=O)(=O)c2c(F)cccc2F)CC1` was run?
A: 35.7 nM (active)

Q: With `O=S(=O)(c1ccc2c(c1)OCCO2)N1CCN(S(=O)(=O)c2cc(F)c(F)cc2F)CC1` as the molecule, how does the Potency read?
A: 71.3 nM (active)

Q: For `CC(=O)Nc1cc2c(s1)c1cnn(Cc3ccccc3F)c(=O)c1n2C`, which Potency is on record?
A: 17900 nM (active)

Q: For `O=S(=O)(NCCCCNS(=O)(=O)c1c(F)cccc1F)c1ccc2c(c1)OCCO2`, which Potency is on record?
A: 5050 nM (active)

Q: With `Cc1cc(C)nc(SCCc2ccncc2)n1` as the molecule, how does the “activation (negative = inhibition)” value read?
A: -4.36%
